Screening data (PubChem)
IL1B cytotox: cytotoxicity in IL-1B stimulated HUVEC, primary screen, cytotoxicity control for IL-1B NFkB translocation project, imaging, Hoechst nuclear count, IL-1B stimulus. 0.41% of 94,000 active. HUVEC cell count loss. AID 845, 2007. cell count reduction, % at 2 µM;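 active = cell count reduction more than 3 SD above the screen-wide mean, cut at about 70% in these data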
NFkB transloc inh: inhibitors of IL-1B driven NFkB p65 nuclear import, primary screen, imaging, HUVEC, IL-1B stimulus, high-content imaging. HUVEC IL-1B NFkB p65 nuclear translocation imaging. inhibition, % at 2 µM. 0.43% of 94,000 active. AID 796, 2007;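 active = inhibition above about 30% together with a positive call from visual inspection of the well image, limit read from the data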;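 note: nuclear over cytoplasmic p65 intensity ratio measured by imaging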
Cav3 T inh: Cav3.2 calcium influx blockers – cell-based, Fluo-4 calcium fluorescence, FDSS, MLSMR library, primary screen; Cav3.2-expressing cells; stronger effect = lower value; Voltage-dependent T-type calcium channel subunit alpha-1H (Homo sapiens), O95180; B-score at 10 µM; 4% of 100,000 active;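 active = single-dose well whose peak fluorescence ratio is a statistical outlier from its plate by either plate-standardised score or position-corrected B-score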
IL1B NFkB pot: enhancers of NFkB p65 translocation in HUVEC – imaging, IL-1B stimulus, high-content imaging, primary screen; activation, % at 2 µM; AID 819, 2007; 0.3% of 94,000 active; HUVEC IL-1B NFkB p65 nuclear translocation imaging;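 active = activation above 40%, about the mean plus 3 SD, also judged a hit on visual image review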;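 note: percent activation is computed from the nuclear over cytoplasmic p65 intensity ratio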
sEH activator: soluble epoxide hydrolase activators, primary screen, biochemical, human sEH | Bifunctional epoxide hydrolase 2 (Homo sapiens), P34913 | purified human sEH enzymatic activity, activator screen | activation, % at 2 µM | 0.04% of 91,000 active | AID 717, 2007; in the data active = activation above about 37%
Target sequence (P34913 whole entry, looked up): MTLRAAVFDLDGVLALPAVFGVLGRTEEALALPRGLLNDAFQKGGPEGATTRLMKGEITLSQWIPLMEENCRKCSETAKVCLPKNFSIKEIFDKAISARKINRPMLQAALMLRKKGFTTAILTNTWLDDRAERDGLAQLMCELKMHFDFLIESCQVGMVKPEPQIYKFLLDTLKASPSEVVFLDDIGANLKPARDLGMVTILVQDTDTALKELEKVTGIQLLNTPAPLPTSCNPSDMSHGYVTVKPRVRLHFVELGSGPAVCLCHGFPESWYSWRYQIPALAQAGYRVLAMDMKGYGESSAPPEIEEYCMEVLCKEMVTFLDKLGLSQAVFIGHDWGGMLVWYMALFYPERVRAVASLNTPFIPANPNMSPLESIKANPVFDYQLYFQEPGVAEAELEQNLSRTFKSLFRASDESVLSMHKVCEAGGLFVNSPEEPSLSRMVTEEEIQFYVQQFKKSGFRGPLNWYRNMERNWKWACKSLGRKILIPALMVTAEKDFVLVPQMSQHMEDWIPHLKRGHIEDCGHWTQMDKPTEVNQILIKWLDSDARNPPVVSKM
sEH inh: soluble epoxide hydrolase inhibitors, primary screen, biochemical, human sEH | recombinant human sEH enzymatic activity assay | inhibition, % at 2 µM | 0.34% of 91,000 active | AID 707, 2007; in the data active = inhibition above about 80%
Numbers stand for hits; i = inactive; ? = inconclusive; nt = no result given. Compounds with a hit are over-represented: about 4.6% of the library has one in this group of screens.

SMILES	IL1B cytotox	NFkB transloc inh	Cav3 T inh	IL1B NFkB pot	sEH activator	sEH inh
C=CCN(C(=O)CNC(=O)c1ccco1)C(C(=O)NC1CCCCC1)c1ccccc1F (centres undefined)	i	i	i	i	nt	nt
N#CCCSc1ncnc2c1oc1ccccc12	i	i	i	i	i	i
COc1ccc(-c2nn(CC(=O)Nc3ccc(Cl)c(Cl)c3)c(=O)c3ccccc23)cc1	i	i	i	i	i	i
CC(C)n1c(=S)[nH]c2ccccc2c1=O	i	36	i	i	nt	nt
Cc1ccc2nc(-c3cccnc3SCC(=O)N3c4ccccc4CC3C)[nH]c2c1 (centres undefined)	i	i	-4.4	i	i	i
CC1(c2ccccc2)CC(C)(C)N2C(=O)C3(C(C#N)=C(N)Oc4cc(O)ccc43)c3cccc1c32 (centres undefined)	i	?	-4.9	i	i	i
COc1cc(OC)cc(-c2nnc(SCC(=O)N3c4ccccc4Sc4ccccc43)o2)c1	i	i	i	i	i	i
Cc1cccc(/C=N/NC(=O)c2cc3c(s2)-c2ccccc2CC3)c1	i	52	i	i	i	i
Cc1ccc(-c2nnn(CC(=O)N3c4ccccc4CCc4ccccc43)n2)cc1	i	i	i	i	i	i
C=CC(=O)NC(NC(=O)C=C)c1ccc(Br)cc1	i	i	i	i	i	i
Cc1n[nH]c(=S)c2nn(-c3ccccc3)c(C)c12	i	i	nt	i	i	i
CCc1ccc(OCC(=O)Nc2ccc(-c3nc4ccccc4o3)c(O)c2)cc1	i	i	i	i	i	i
CCOc1cccc(C2C(C(=O)c3ccc(C)o3)=C(O)C(=O)N2Cc2ccncc2)c1 (centres undefined)	i	30.5	i	i	i	i
Cc1ccc(NC(=O)CN(c2ccccc2)S(=O)(=O)N(C)C)cc1C	i	i	-3.6	i	i	i
O=C(NCCc1ccccc1F)[C@@H]1CSC2c3ccccc3C(=O)N21 (some centres undefined)	i	i	-8.2	i	i	i
Cc1ccccc1NC(NC(=O)c1cccs1)C(Cl)(Cl)Cl (centres undefined)	i	i	-5.9	?	i	i
CCOC(=O)c1sc(NC(=O)c2ccc(C)o2)nc1C	i	i	i	i	nt	nt
O=C(CCn1c(=O)[nH]c2ccccc2c1=O)N1CCN(c2ccc(Cl)cc2)CC1	i	i	i	i	i	i
CCCOc1ccc(C(C)=O)cc1CC(C(=O)OCC)C(=O)OCC	i	i	i	i	i	i
CCn1c(CSc2nc3ccccc3s2)nnc1SCC(=O)c1ccc(Cl)cc1	i	i	-4.2	i	i	i
CCn1c(SCc2ccc(C)cc2)nnc1C1CCN(S(=O)(=O)c2ccc(OC)cc2)CC1	i	i	-4.8	i	i	i
O=C(Nc1cccc(Br)c1)c1ccc(Cl)c(S(=O)(=O)N2CCOCC2)c1	i	i	i	i	i	95
CCCCCCc1cc2cc(C(N)=O)c(=N)oc2cc1O	i	i	-11	i	i	i
COC(=O)C1=C(C)NC(C)=C(C(=O)OCCN(C)Cc2ccccc2)C1c1cccc([N+](=O)[O-])c1 (centres undefined)	nt	nt	-4.1	nt	nt	nt
COc1cc(/C=N/Nc2nc(Nc3ccc(C)cc3)nc(-n3nc(C)cc3C)n2)cc(OC)c1OC	i	i	i	i	i	i
SMILES	IL1B cytotox	NFkB transloc inh	Cav3 T inh	IL1B NFkB pot	sEH activator	sEH inh
N#CCC(=O)NCC1(c2ccccc2)CCCC1	i	i	i	i	i	i
COC(=O)c1[nH]c(C)c(/C(O)=C2\C(=O)C(=O)N(CCN3CCOCC3)C2c2cccnc2)c1C (centres undefined)	i	i	i	i	i	i
CC(=O)Nc1ccc(C(=O)CSc2nnc(Cn3nnc4ccccc43)n2C)cc1	i	77.7	i	i	i	i
CCN(CC)c1nc(N)c2c(N)n(-c3ccccc3C)c(=S)c(C#N)c2c1C#N	i	i	i	?	i	i
Nc1nc2ccc(O)cc2s1	i	35.1	i	i	i	i
Cc1ccc(NC2=C/C(=N\S(=O)(=O)c3cccs3)c3ccccc3C2=O)c(C)c1	i	i	i	i	i	i
C/C=C(\C)C(=O)Nc1cccc(C2=NOC3(C2)C[C@H](C(N)=O)N(C(=O)C(c2ccccc2)c2ccccc2)C3)c1 (some centres undefined)	nt	nt	i	nt	nt	nt
Cc1ccc(C2CC(C(F)(F)F)n3ncc(C(=O)NCc4ccco4)c3N2)cc1 (centres undefined)	i	i	-5.8	i	i	i
N#CC(c1cccc(Cl)c1)c1ccc2c(C(F)(F)F)cc(C(F)(F)F)nc2n1 (centres undefined)	i	i	-9.2	i	i	i
COCc1cc(C)nc(OCC(=O)N/N=C\c2cc(C)n(-c3cccc(C(F)(F)F)c3)c2C)c1C#N	i	i	-4.8	i	i	i
O=C(CCNc1ccc(Cl)c(C(F)(F)F)c1)c1ccco1	i	i	-5.1	i	i	i
CCC(=O)Nc1cc(Cl)ccc1N1CCN(C(=O)CC)CC1	i	i	i	i	i	i
COc1ccccc1N1CCN(C(=O)C(Sc2ccccc2)c2ccccc2)CC1 (centres undefined)	i	i	-4.6	i	i	i
Cc1oc(-c2ccccc2Cl)nc1CSCC(=O)NC1CCCC1	i	i	-4.5	i	i	i
O=C(CSc1nc2ccccc2[nH]1)Nc1ccccc1F	i	i	i	i	i	i
Cc1nc2ccccc2n1/C(=N/S(=O)(=O)c1ccc(Br)cc1)c1ccccc1	i	i	i	i	i	i
c1ccc2c(c1)OCC(c1csc3ncnc(N4CCCC4)c13)O2 (centres undefined)	i	i	-5.1	i	i	i
CCc1cccc(C)c1N(C(=O)Cn1c(=O)[nH]c2ccccc21)C(C)COC (centres undefined)	nt	nt	i	nt	nt	nt
O=C(Nc1ccccc1C(=O)Nc1ccccc1C(=O)NCc1ccco1)c1ccco1	i	i	i	i	i	i
COc1cccc(-c2nc(CS(=O)(=O)CC(=O)NC3CCCc4ccccc43)c(C)o2)c1 (centres undefined)	i	i	-6.8	i	i	i
Cn1cc(C(=O)c2ccc(Cl)cc2Cl)cc1C(=O)N/N=C(\N)COc1ccccc1	i	i	-6.6	i	i	i
Cc1ccc(C2C(C(=O)c3ccco3)=C(O)C(=O)N2c2nnc(C)s2)cc1 (centres undefined)	i	i	i	i	i	i
CCN(CC)S(=O)(=O)c1ccc(NC(=O)CCC2CCCCC2)cc1	i	i	-4.42	i	i	i
CC1=C(C)CS(=O)N(S(=O)(=O)c2ccc(Cl)cc2)C1 (centres undefined)	i	i	-7.4	i	i	i
COC(=O)c1c(NC(=O)CCc2ccc(C)o2)sc(C)c1C	i	i	i	i	i	i
SMILES	IL1B cytotox	NFkB transloc inh	Cav3 T inh	IL1B NFkB pot	sEH activator	sEH inh
Clc1ccccc1CN(Cc1ccccc1)C(c1cccs1)c1nnnn1C1CCCC1 (centres undefined)	i	i	i	i	i	i
CCOC(=O)C1CCCN(S(=O)(=O)c2ccc(OC)c3ccccc23)C1 (centres undefined)	i	i	-4	i	i	i
COC(=O)c1ccc(Cn2cc(Cl)cn2)cc1	i	i	i	i	i	i
Cc1ccc(S(=O)(=O)c2ccc(Cl)cc2)cc1S(=O)(=O)N1CCOCC1	nt	nt	-3.58	nt	nt	nt
CCN1C(=O)c2ccccc2S(=O)(=O)c2ccc(C(=O)N3CCOCC3)cc21	i	i	i	i	nt	nt
O=C(NC(=S)NNC(=O)c1ccccc1[N+](=O)[O-])c1ccccc1	i	i	-8.42	i	i	i
